# Experimental data reported in PubChem BioAssay.
# Assay: NFkB reporter suppression in cystic fibrosis bronchial cells – cell-based, uHTS hits, panel, cytotoxicity readout, dose response (AID 624344)
# Settings: CF bronchial epithelial cells, PAF-induced NFkB reporter inhibition, with PAF, run 2; at 79 µM (top of the series) unless noted
row,SMILES,inhibition
1,CCOc1ccc(-n2cc(-c3ccccc3)c3c(N4CCOCC4)ncnc32)cc1,102%
2,O=S1(=O)CCC(NC(=S)SCCOc2ccccc2)C1 (stereo not drawn),108%
3,CCOC(=O)[C@@H]1[C@H]2COc3ccc(Br)cc3[C@H]2N2C(=O)N(c3ccc(C)cc3)C(=O)[C@]12C,35.9%
4,CCOc1cccc(-c2nnc3sc(C4CCCCC4)nn23)c1,116%
5,c1ccc2c(-c3cncc4ccccc34)cncc2c1,99.8%
6,COc1cccc(C(=O)N2C(C(C)C)COc3cc(Br)ccc3S2(=O)=O)c1 (stereo not drawn),101%
7,COc1ccc(-c2cc(NC=O)c3ncc(-c4ccc(OC)c(OC)c4)n3c2)c(OC)c1,86.2%
8,CC(C)(CO)CNc1ccn2nccc2n1,99.8%
9,COc1ccccc1-c1cc(NC=O)c2ncc(-c3ccc(F)cc3)n2c1,75.8% [at 39.5 µM]
10,Cc1cccc(N2CCN(C(=O)CCn3c(=S)[nH]c4cc5c(cc4c3=O)OCO5)CC2C)c1 (stereo not drawn),93.9%
11,COc1ccc2cc3c(N)nn(C(=O)c4ccccc4[N+](=O)[O-])c3nc2c1,111%
12,Cc1[nH]nc2c1-c1nc3ccccc3nc1C(C)(C)C2,99.3%
13,CS(=O)(=O)c1ncc(Cl)c(C(=O)Nc2ccc(OC(F)F)cc2)n1,90.1%
14,CC(C)(C)c1nc(NC(=O)Nc2ccccc2)sc1Br,103%
15,COc1ccc(-c2cc(=O)oc3c(C)c(O)ccc23)cc1,101%
16,CCOC(=O)C1=C(C)Nc2ccccc2N=C1NC(=O)c1oc2ccccc2c1COC,101%
17,CC1CCc2sc3ncnc(N4CCOCC4)c3c2C1 (stereo not drawn),101%
18,Clc1ccc(-c2csc3ncnc(N4CCc5ccccc5C4)c23)cc1,112%
